Screens from PubChem.
Rows were chosen to be rich in hits. Some 6.2% of all compounds tested hit in one or more screens of this group.
HT1080 IDH1KD tx: toxicity to HT-1080 IDH1 knockdown cells (counter line); AID 686971; HT-1080 IDH1 knockdown viability, ATP luminescence, 48 h; hit rate 2% among 360,000; Potency, µM (doses to about 46.1 µM), for inactives: at the highest dose activity, negative = toxicity, most hits filed as cytotoxic;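 further: 0% = DMSO wells and -100% = cell-free medium wells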
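After a 2 h attachment period, IDH1KD HT-1080 cells took pin-transferred compound for 48 h at 37 °C; ATP-based luminescence after 10 min room-temperature reagent incubation reported viability.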
HT1080NT lethal: kills 2HG-producing HT-1080-NT fibrosarcoma cells | HT-1080-NT fibrosarcoma viability, CellTiter-Glo ATP luminescence, 48 h | Potency, µM (series often up to 46.1 µM), without a hit: top-dose activity, negative = less viability, usual class: cytotoxic | hit rate 1.6% among 360,000 | AID 686970;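 further: NT is the 2HG producing partner of a matched IDH1 knockdown line; 0% = DMSO-treated cells and -100% = media-only wells without cells; nearly all actives have a fitted effect of over 55% in size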
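HT-1080-NT; 750 cells/well; 5% FBS RPMI; 48 h compound, 37 degrees C; CellTiter-Glo luminescence; curve fitting and curve-class assignment.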
ATXN viability: cell viability loss in ATXN counter-screen | S2 cells (HEK-293 line with an ATXN2-luciferase reporter) viability, CellTiter-Fluor protease fluorescence, 24 h | Potency, µM (top dose mostly 56.7 µM), actives largely listed as cytotoxic | hit rate 0.49% among 400,000; further: nearly all actives have a fitted effect of over 40% in size
KB-V1 MDR tox: KB-V1 MDR subline cytotoxicity | KB-V1 MDR cells viability, CellTiter-Glo, 72 h | Potency, µM (titrated, usually from 46.1 µM), hits mostly cytotoxic | hit rate 3.4% among 400,000 | AID 1347076; further: on the % scale 0 is the no-effect control and ±100 the full control effect; nearly all actives have a fitted effect of over 60% in size
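Compound-treated KB-V1 multidrug-resistant cells, 72 h, 37 degrees C; viability by CellTiter-Glo. Fitted qHTS curves give the values.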
KB-3-1 tox: KB-3-1 parental cell cytotoxicity | hit rate 1.4% among 400,000 | Potency, µM (top dose mostly 46.1 µM), hits mostly cytotoxic | AID 1347075 | KB-3-1 viability, CellTiter-Glo ATP luminescence, 72 h; further: on the % scale 0 is the no-effect control and ±100 the full control effect; nearly all actives have a fitted effect of over 60% in size
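KB-3-1 cells, DMEM (no phenol red) + 10% FBS; compound by pin transfer, 72 h, 37 °C. Readout: CellTiter-Glo luminescence after 10 min. Data normalized, curve-fitted.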
ATXN2 expr inh: inhibitors of ATXN2 expression; HEK-293 ATXN2-luciferase reporter, luminescence, 24 h; Potency, µM (titrated, usually from 57 µM), inactives show top-dose activity change, negative = inhibition, actives largely listed as inhibitors; AID 1745845; hit rate 0.72% among 360,000; further: on the % scale 0 is the no-effect control and ±100 the full control effect; nearly all actives have a fitted effect of over 55% in size
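qHTS (up to 57 uM final) was run with 24 h compound exposure of reporter cells at 37 °C. Each well was multiplexed: SteadyGlo luminescence measured ATXN2-luciferase expression after a fluorogenic Gly-Phe-AFC viability readout (25 uM final).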
Numbers without * were called inactive; i = inactive; u = inconclusive; x = no result given; [ ] = remark or other dose. The call rests on the fitted dose curve; in most records, active means well fitted curve in the direction sought with a large enough effect; inconclusive means small, poorly fitted or top-dose-only effect, or another doubt; inactive means no such curve, though single readings can be large; an effect the other way counts as inactive or inconclusive. Potency means the concentration at half of the fitted maximal effect.

SMILES	HT1080 IDH1KD tx	HT1080NT lethal	ATXN viability	KB-V1 MDR tox	KB-3-1 tox	ATXN2 expr inh
C#CC[N+]1(CC#Cc2ccccc2)CCCCC1	0.9%	4.1%	u	i	i	4.7%
CCOc1ccccc1Nc1cc(C)nc2ccccc12	-14.9%	-5.0%	i	u	i	x
Cc1cccc(C)c1NC(=O)C(c1cc2ccccc2o1)N1CCC(c2ccccc2)CC1 (stereo not given)	13.1%	-1.4%	x	20.6µM*	u	x
CNC(=S)N/N=C/c1c(C)nn(-c2cccc(Cl)c2)c1Cl	u	-21.2%	i	i	i	-25.0%
Cc1ccc(C)c(Sc2ccc(NC(=O)CCl)cc2)c1	-19.0%	-15.7%	u	u	20.6µM*	u
CCn1cc(C(=O)N(C)Cc2ccccc2)c(=O)c2cc(S(=O)(=O)N3CCc4ccccc4C3)ccc21	x	x	i	i	i	-4.6%
CCCCCc1nc2c(c3c1CCCC3)CCCC2	1.8%	16.0%	i	u	u	-29.0%
COC(CNC(=O)c1ccc2c3c(onc13)-c1ccccc1C2=O)OC	u	23.1µM*	x	i	u	u
Cc1ccc(C)c(NC(=O)C2CCN(c3nn4c(=O)cc(C)nc4s3)CC2)c1	x	x	i	i	i	-4.6%
CC1(C)OC2OC(C(=O)N/N=C/c3cc(Br)ccc3O)C3OC(C)(C)OC3C2O1 (stereo not given)	u	-19.0%	i	9.2µM*	i	u
COc1ccc(N(CC(=O)Nc2cccc(C)c2C)S(=O)(=O)c2c(C)n[nH]c2C)cc1	4.2%	-15.6%	u	18.4µM*	i	-1.7%
O=C(Cn1ncc(Cl)c(Cl)c1=O)NCC1CCCCC1	u	u	x	i	14.6µM*	u
Cc1cc(NC(=O)CSc2nccn2-c2cccc(C)c2C)no1	u	u	i	10.3µM*	u	u
CCOc1ccc(NC(=O)CN(C)C(=O)c2ccccc2OCc2cccc(C)c2)cc1OCC	u	-12.2%	i	2.91µM*	i	-1.6%
O=C(CN1CCC(NC(=O)c2cccc(F)c2)CC1)NCc1ccccc1F	0.0%	1.7%	u	18.4µM*	i	-1.7%
CO[C@@H]1[C@@H](O[C@@H]2O[C@H](C)[C@@H](O[C@H]3C[C@@](C)(O)[C@@H](OC(=O)CC(C)C)[C@H](C)O3)[C@H](N(C)C)[C@H]2O)[C@@H](CC=O)C[C@@H](C)[C@@H](O)/C=C/C=C/C[C@@H](C)OC(=O)C[C@H]1O	x	x	i	x	x	x
Cc1ccc(NS(=O)(=O)c2ccc(Cl)c(C(=O)Nc3ccccc3-c3nc4ccccc4[nH]3)c2)cc1C	8.2µM*	6.51µM*	u	7.31µM*	u	u
Cn1cc(/C=C/C(=O)c2ccccc2)c2ccccc21	-19.1%	-9.5%	i	u	i	-17.7%
O=C(Cc1ccc(Cl)cc1)NC1CC(=O)N(c2ccc3c(c2)OCCO3)C1 (stereo not given)	x	x	i	i	i	12.0%
CC(C)n1cc(NC(=O)c2cc(-c3ccccc3)on2)cn1	8.2µM*	16.4µM*	i	4.11µM*	u	29.6%
Cc1cccc(C(=O)NCc2nc(-c3ccccc3NC(=O)C3CCCO3)oc2C)c1 (stereo not given)	x	x	i	x	x	x
O=[N+]([O-])c1ccc(Cl)c(C2Nc3cccc4cccc(c34)N2)c1	-5.5%	-24.9%	u	u	10.3µM*	u
CCOC(=O)c1ccc(NC(=O)Cn2cc(C(=O)C3CC3)c3ccccc32)cc1	x	x	i	i	i	-2.0%
NCCN(Cc1ccc(Cl)c(Cl)c1)c1ccc(Br)cn1	10µM*	11.2µM*	x	x	x	x
CC(=O)Nc1ccc(NC(=O)CSc2nc3ccccc3c(=O)n2CCCN2CCOCC2)cc1	-18.3%	-2.0%	u	i	i	-8.4%
SMILES	HT1080 IDH1KD tx	HT1080NT lethal	ATXN viability	KB-V1 MDR tox	KB-3-1 tox	ATXN2 expr inh
O=c1oc2ccc3ccccc3c2cc1-c1nnc(Nc2cccc(C(F)(F)F)c2)s1	x	x	i	i	i	0.2%
NS(=O)(=O)c1ccc(CCNc2nc3c(-c4cccc(F)c4)nnn3c3ccc(Cl)cc23)cc1	x	x	i	i	u	0.1%
CCN(CC)c1ccc(NC(=O)CN2C(=O)c3cccnc3Oc3ccccc32)c(C)c1	x	x	x	i	i	x
CCn1c(-c2csc(C(C)C)c2)n[nH]c1=S	2.9%	-0.3%	i	20.6µM*	i	9.7%
O=C(CC1SC(=Nc2cccc3ccccc23)N(Cc2ccccn2)C1=O)Nc1ccccc1Br (stereo not given)	-24.4%	-13.7%	i	16.4µM*	u	-19.7%
C=CCc1cccc(/C=N/NC(=O)c2ccccc2Br)c1O	u	u	i	i	u	u
Cc1ccc(NC(=O)CN2CCSc3ccc(S(=O)(=O)N4CCCC4)cc32)cc1C	x	x	14.1µM*	10.3µM*	u	-33.4%
Clc1ccc(C2=NNC(=NCc3ccc4c(c3)OCO4)SC2)cc1	10.4%	-1.9%	u	20.6µM*	u	3.2%
CCCCC(=O)N(C)c1c(CC)nc2c(OCC3CCCCC3)cccn12	u	u	i	25.9µM*	u	u
O=C(Cn1cnc([N+](=O)[O-])n1)N/N=C/c1ccc(O)cc1O	18.4µM*	u	i	i	i	-34.4%
Cc1ccc(C(C)(C)C)cc1S(=O)(=O)N1CCC(C(=O)N2CCN(c3ccc(O)cc3)CC2)CC1	-20.6%	-8.0%	i	14.6µM*	u	u
CCOC(=O)[C@]12CCCC=C1N(Cc1cccc3ccccc13)C(=O)[C@H](CC(=O)NCc1ccc(OC)c(OC)c1)C2	u	u	u	6.51µM*	u	u
Cc1csc2nc(O)c(C(=O)NCCCN3CCCC3=O)c(=O)n12	0.4%	16.5%	i	18.4µM*	i	0.0%
CC(C)n1c(NCc2ccccc2O)nc2ccccc21	-7.1%	1.1%	i	i	i	-0.2%
Cc1nn(Cc2ccc(Cl)cc2)c(C)c1NC(=O)C(c1ccccc1)c1ccccc1	1.4%	7.3%	i	11.6µM*	i	10.7%
CCOc1ccc(CCNC(=O)c2cc3sc(Cl)cc3n2C)cc1OCC	-21.5%	-20.6%	u	i	u	-29.7%
C=Cc1ccc(CSc2nc(-c3ccccc3Cl)nc3c2Cc2c(CO)cnc(C)c2O3)cc1	x	x	u	i	i	-4.7%
Cc1ccc(N2CCN(C3C(=O)Nc4ccccc4-n4nnnc43)CC2)cc1 (stereo not given)	-8.6%	-4.5%	x	u	i	x
Cc1ccc(NC(=O)Cn2c(=O)n(-c3ccccc3)c(=O)c3ccc(C(=O)NCc4ccc5c(c4)OCO5)cc32)c(C)c1	x	x	u	u	i	-14.6%
